Measured values taken from the OligoGym collection.

Target: PPARGC1A
Assay: pooled miR-30 sensor sort-seq; sequence = guide strand
Conditions: shRNA
Note: reference of the scale not given here.

| Sequence | sensor-assay potency score (higher = more potent) |
| --- | --- |
| TTGACAAATACTCTTCGCTTTA | -1.03 |
| TAGGTCTGCATAGTTAGACTTG | -0.55 |
| TTTCTAGTTGTCTAGAGTCTTG | -1.22 |
| TTTATCACTTTCATCTTCGCTG | 0.495 |
| TAGGTAATGAAACCATAGCTGT | -0.856 |
| TTAGACTTGAAAAATTGCTTGC | 0.583 |
| TTGCTGTTGACAAATACTCTTC | -0.955 |

Target: PPCS
Assay: as above
Conditions: shRNA

| Sequence | sensor-assay potency score (higher = more potent) |
| --- | --- |
| TACAATAAACACAAAGGACTGT | 0.367 |
| TAAACACAAAGGACTGTCGTGA | 0.415 |
| TAAATTTCCAAAGCCTTCCGAG | -0.661 |
| TTCATTGTTATCTGCAGTGGGC | -0.306 |
| TCTGATAGCAATAACTTGGTTT | 0.221 |
| TTCACCATCTCTAAGAGCCCTG | -0.3 |
| TTATCCACTATCTTCTCTTCTA | -0.111 |
| TTGATGCTGATAAATTTCCAAA | -1.35 |
| TTCTCTTCTATCTCTACGCCTT | -0.45 |
| TTTTTTTGTAGTTTTCACCATC | -0.312 |
| TTGTAGTTTTCACCATCTCTAA | -1.34 |
| TTTGGCACCATCTTCATTGTTA | 0.148 |

Target: PPEF1
Assay: as above
Conditions: shRNA

| Sequence | sensor-assay potency score (higher = more potent) |
| --- | --- |
| TAATCTTACCAATAACAGCTTG | -0.683 |
| TTCATCAGCATATTCGATGGAC | -0.181 |
| TTTTATTGTGCTTCGAGTCAGT | 0.317 |
| TTTTCTGTGGTCTTGAAGTTGG | -0.736 |
| TTATGCAAAATTTCTTTCGTGA | 0.493 |
| TATCGAGTCCACATAATCCCAT | -1.01 |
| TTGTATGTGAGTGAAATTCGGC | -0.494 |
| TTTTCCATAGTATCCACTCTTT | -0.493 |
| TAGTAGTTTTCTCTTGTGCTGT | -0.247 |
| TAGTTTTCCAACATGAAGGAAA | -0.591 |
| TTGTTCATCAGCATATTCGATG | -0.664 |
| TAATGCTGAAACCAAATCCTAT | -0.921 |

Target: PPIA
Assay: as above
Conditions: shRNA

| Sequence | sensor-assay potency score (higher = more potent) |
| --- | --- |
| ATAATCATAAACTTAACTCTGC | 0.46 |
| TTCTGCTGTCTTTGGGACCTTG | -0.756 |
| TATTTCATAATCATAAACTTAA | -0.804 |
| TCATCTTCAAATTTCTCCCCAT | -0.0656 |
| TCTTCTTGCTGGTCTTGCCATT | -1.28 |
| TAAACTTAACTCTGCAATCCAG | -0.459 |
| TTAGGATGAAGTTCTCATCTTC | 0.589 |
| AAACTTAACTCTGCAATCCAGC | -0.893 |
| TACAGAAGGAATGATCTGGTGG | 0.317 |
